# Measured values published in the supplement of paper PMC8728848.
# Shown is part of a subset that was picked to be rich in the strongest signals.
# B1: DCL-1 (Homo sapiens), Q8IX05 (protein)
# chain: MLRAALPALLLPLLGLAAAAVADCPSSTWIQFQDSCYIFLQEAIKVESIEDVRNQCTDHGADMISIHNEEENAFILDTLKKQWKGPDDILLGMFYDTDDASFKWFDNSNMTFDKWTDQDDDEDLVDTCAFLHIKTGEWKKGNCEVSSVEGTLCKTAIPYKRKYLSDNHILISALVIASTVILTVLGAIIWFLYKKHSDSRFTTVFSTAPQSPYNEDCVLVVGEENEYPVQFD
# How the values were obtained:
# Assay in all cases: glycan array binding signal (z-score within array); higher = stronger binding
# Settings in all cases: glycan notation: IUPAC condensed, linker removed
# [1] = molecular target: Fuc(a1-2)Gal(b1-3)GlcNAc(b1-2)Man(a1-3)[Fuc(a1-2)Gal(b1-3)GlcNAc(b1-2)Man(a1-6)]Man(b1-4)GlcNAc(b1-4)GlcNAc
# Method in brief: (§1)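 The Consortium for Functional Glycomics database supplied 3228 glycan arrays, of which those lacking an available protein sequence were dropped. The binding signal, a within-array Z-score, was averaged across arrays of the same protein sequence and across linkers. Negative scores can be read as non-binding.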
# [2] = molecular target: Fuc(a1-2)Gal(b1-3)GlcNAc(b1-3)Gal(b1-4)Glc
# Method in brief: as §1
# [3] = molecular target: Fuc(a1-2)Gal(b1-3)GlcNAc(b1-3)[Fuc(a1-3)[Gal(b1-4)]GlcNAc(b1-6)]Gal(b1-4)Glc
# Method in brief: as §1
# [4] = molecular target: Fuc(a1-2)Gal(b1-3)[Fuc(a1-4)]GlcNAc(b1-2)Man(a1-3)[Fuc(a1-2)Gal(b1-3)[Fuc(a1-4)]GlcNAc(b1-2)Man(a1-6)]Man(b1-4)GlcNAc(b1-4)GlcNAc
# Method in brief: as §1
# Fuc(a1-2)Gal(b1-4)Glc = molecular target: Fuc(a1-2)Gal(b1-4)Glc
# Method in brief: as §1
# [5] = molecular target: Fuc(a1-2)Gal(b1-4)GlcNAc(b1-2)[Fuc(a1-2)Gal(b1-4)GlcNAc(b1-4)]Man(a1-3)[Fuc(a1-2)Gal(b1-4)GlcNAc(b1-2)Man(a1-6)]Man(b1-4)GlcNAc(b1-4)GlcNAc
# Method in brief: as §1
# [6] = molecular target: Fuc(a1-2)Gal(b1-4)[Fuc(a1-3)]GlcNAc(b1-3)GalNAc
# Method in brief: as §1
# [7] = molecular target: Fuc(a1-2)[Gal(a1-3)]Gal(b1-3)GlcNAc
# Method in brief: as §1
# [8] = molecular target: Fuc(a1-2)[Gal(a1-3)]Gal(b1-4)GlcNAc
# Method in brief: as §1
# [9] = molecular target: Fuc(a1-2)[GalNAc(a1-3)]Gal(b1-3)GlcNAc(b1-2)Man(a1-3)[Fuc(a1-2)[GalNAc(a1-3)]Gal(b1-3)GlcNAc(b1-2)Man(a1-6)]Man(b1-4)GlcNAc(b1-4)[Fuc(a1-6)]GlcNAc
# Method in brief: as §1
# [10] = molecular target: Fuc(a1-2)[GalNAc(a1-3)]Gal(b1-4)GlcNAc
# Method in brief: as §1
# [11] = molecular target: Fuc(a1-2)[GalNAc(a1-3)]Gal(b1-4)GlcNAc(b1-2)Man(a1-3)[Fuc(a1-2)[GalNAc(a1-3)]Gal(b1-4)GlcNAc(b1-2)Man(a1-6)]Man(b1-4)GlcNAc(b1-4)GlcNAc
# Method in brief: as §1
# [12] = molecular target: Fuc(a1-3)[Gal3S(b1-4)]GlcNAc6S
# Method in brief: as §1
# [13] = molecular target: Gal(a1-3)Fuc(a1-2)Gal(b1-4)GlcNAc(b1-3)[Gal(a1-3)Fuc(a1-2)Gal(b1-4)GlcNAc(b1-6)]GalNAc
# Method in brief: as §1
# Gal(a1-3)Gal(b1-4)GlcNAc = molecular target: Gal(a1-3)Gal(b1-4)GlcNAc
# Method in brief: as §1
# [14] = molecular target: Gal(a1-3)[Gal(a1-4)]Gal(b1-4)GlcNAc
# Method in brief: as §1
# Gal(a1-4)Gal(b1-4)Glc = molecular target: Gal(a1-4)Gal(b1-4)Glc
# Method in brief: as §1
# Gal(a1-4)Gal(b1-4)GlcNAc = molecular target: Gal(a1-4)Gal(b1-4)GlcNAc
# Method in brief: as §1
# [15] = molecular target: Gal(a1-4)Gal(b1-4)GlcNAc(b1-3)Gal(b1-4)Glc
# Method in brief: as §1
# [16] = molecular target: Gal(b1-3)GlcNAc(b1-2)[Gal(b1-3)GlcNAc(b1-6)]Man(a1-6)[Gal(b1-3)GlcNAc(b1-2)Man(a1-3)]Man(b1-4)GlcNAc(b1-4)GlcNAc
# Method in brief: as §1
# [17] = molecular target: Gal(b1-3)GlcNAc(b1-3)Gal(b1-4)GlcNAc
# Method in brief: as §1
# Gal(b1-4)Gal = molecular target: Gal(b1-4)Gal
# Method in brief: as §1
# Gal(b1-4)Glc6S = molecular target: Gal(b1-4)Glc6S
# Method in brief: as §1
# [18] = molecular target: Gal(b1-4)GlcNAc(b1-3)Gal(b1-4)GlcNAc
# Method in brief: as §1
# Gal(b1-6)Gal = molecular target: Gal(b1-6)Gal
# Method in brief: as §1
# [19] = molecular target: Gal3S(b1-4)[Fuc(a1-3)]Glc6S
# Method in brief: as §1
# Gal4S(b1-4)GlcNAc = molecular target: Gal4S(b1-4)GlcNAc
# Method in brief: as §1
# Gal6S(b1-4)Glc = molecular target: Gal6S(b1-4)Glc
# Method in brief: as §1
# GalNAc(b1-3)Gal = molecular target: GalNAc(b1-3)Gal
# Method in brief: as §1
# GalNAc(b1-4)Gal(b1-4)Glc = molecular target: GalNAc(b1-4)Gal(b1-4)Glc
# Method in brief: as §1
# Glc(b1-4)Glc = molecular target: Glc(b1-4)Glc
# Method in brief: as §1
# Glc(b1-6)Glc = molecular target: Glc(b1-6)Glc
# Method in brief: as §1
# [20] = molecular target: GlcNAc(a1-6)Gal(b1-4)GlcNAc
# Method in brief: as §1
# [21] = molecular target: GlcNAc(b1-2)[GlcNAc(b1-4)]Man(a1-3)[GlcNAc(b1-4)][GlcNAc(b1-2)[GlcNAc(b1-6)]Man(a1-6)]Man(b1-4)GlcNAc(b1-4)GlcNAc
# Method in brief: as §1
# [22] = molecular target: GlcNAc(b1-4)Gal(b1-4)GlcNAc
# Method in brief: as §1
# [23] = molecular target: Man(a1-2)Man(a1-3)[Man(a1-2)Man(a1-6)]Man(a1-6)[Man(a1-2)Man(a1-2)Man(a1-3)]Man(b1-4)GlcNAc(b1-4)GlcNAc
# Method in brief: as §1
# [24] = molecular target: Man(a1-3)[Man(a1-6)]Man(a1-6)[Man(a1-2)Man(a1-3)]Man(b1-4)GlcNAc(b1-4)GlcNAc
# Method in brief: as §1
# [25] = molecular target: Neu5Ac(a2-3)Gal(b1-3)GalNAc(b1-3)Gal(a1-4)Gal(b1-4)Glc
# Method in brief: as §1
# [26] = molecular target: Neu5Ac(a2-3)Gal(b1-3)GlcNAc(b1-3)GalNAc
# Method in brief: as §1
# [27] = molecular target: Neu5Ac(a2-3)Gal(b1-4)GlcNAc(b1-6)[Neu5Ac(a2-3)Gal(b1-3)]GalNAc
# Method in brief: as §1
# [28] = molecular target: Neu5Ac(a2-3)Gal(b1-4)[Fuc(a1-3)]GlcNAc(b1-3)Gal
# Method in brief: as §1
# [29] = molecular target: Neu5Ac(a2-3)Gal(b1-4)[Fuc(a1-3)]GlcNAc(b1-3)GalNAc
# Method in brief: as §1
# [30] = molecular target: Neu5Ac(a2-6)Gal(b1-4)GlcNAc(b1-2)Man(a1-3)[Neu5Ac(a2-6)Gal(b1-4)GlcNAc(b1-2)Man(a1-6)]Man(b1-4)GlcNAc(b1-4)GlcNAc
# Method in brief: as §1
# [31] = molecular target: Neu5Ac(a2-6)Gal(b1-4)GlcNAc(b1-3)Gal(b1-4)GlcNAc(b1-3)Gal(b1-4)GlcNAc
# Method in brief: as §1
# [32] = molecular target: Neu5Ac9Ac(a2-3)Gal(b1-4)GlcNAc
# Method in brief: as §1
binder,measurement,setting,value
B1,glycan array binding signal (z-score),[1],0.687
same,glycan array binding signal (z-score),[2],-0.715
same,glycan array binding signal (z-score),[3],0.156
same,glycan array binding signal (z-score),[4],-0.488
same,glycan array binding signal (z-score),Fuc(a1-2)Gal(b1-4)Glc,0.028
same,glycan array binding signal (z-score),[5],-0.471
same,glycan array binding signal (z-score),[6],1.87
same,glycan array binding signal (z-score),[7],3.01
same,glycan array binding signal (z-score),[8],-0.77
same,glycan array binding signal (z-score),[9],-0.151
same,glycan array binding signal (z-score),[10],-0.734
same,glycan array binding signal (z-score),[11],0.221
same,glycan array binding signal (z-score),[12],-0.491
same,glycan array binding signal (z-score),[13],0.69
same,glycan array binding signal (z-score),Gal(a1-3)Gal(b1-4)GlcNAc,0.709
same,glycan array binding signal (z-score),[14],-0.245
same,glycan array binding signal (z-score),Gal(a1-4)Gal(b1-4)Glc,-0.289
same,glycan array binding signal (z-score),Gal(a1-4)Gal(b1-4)GlcNAc,0.053
same,glycan array binding signal (z-score),[15],-0.496
same,glycan array binding signal (z-score),[16],2.22
same,glycan array binding signal (z-score),[17],-0.606
same,glycan array binding signal (z-score),Gal(b1-4)Gal,-0.028
same,glycan array binding signal (z-score),Gal(b1-4)Glc6S,0.595
same,glycan array binding signal (z-score),[18],2.35
same,glycan array binding signal (z-score),Gal(b1-6)Gal,-0.915
same,glycan array binding signal (z-score),[19],0.532
same,glycan array binding signal (z-score),Gal4S(b1-4)GlcNAc,-0.14
same,glycan array binding signal (z-score),Gal6S(b1-4)Glc,0.156
same,glycan array binding signal (z-score),GalNAc(b1-3)Gal,-0.083
same,glycan array binding signal (z-score),GalNAc(b1-4)Gal(b1-4)Glc,-0.041
same,glycan array binding signal (z-score),Glc(b1-4)Glc,-0.786
same,glycan array binding signal (z-score),Glc(b1-6)Glc,-0.407
same,glycan array binding signal (z-score),[20],6.83
same,glycan array binding signal (z-score),[21],0.126
same,glycan array binding signal (z-score),[22],-0.427
same,glycan array binding signal (z-score),[23],2.43
same,glycan array binding signal (z-score),[24],10.6
same,glycan array binding signal (z-score),[25],3.04
same,glycan array binding signal (z-score),[26],-0.021
same,glycan array binding signal (z-score),[27],0.223
same,glycan array binding signal (z-score),[28],0.066
same,glycan array binding signal (z-score),[29],5.12
same,glycan array binding signal (z-score),[30],0.079
same,glycan array binding signal (z-score),[31],-1.67
same,glycan array binding signal (z-score),[32],2.38
